Most compounds without a hit are left out; they make up all but 6.5% or so of the library.
Marburg entry inh: blocks Marburg virus binding to or entry into cells | 300,000 compounds, 1.8% hits | Marburg virus pseudotyped entry inhibition, cell reporter | Potency, µM (highest dose often 37.8 µM), for the others: at the top dose activity change, negative = inhibition, most hits filed as inhibitors | AID 540276; calls by dose curve; tested in HEK293 cells; note: potency is the fitted concentration of half-maximal effect
HCMV antiviral: human cytomegalovirus inhibition; activity change, negative = inhibition, % at 57.5 µM; 410,000 compounds, 4.5% hits; HFF cells, HCMV-luciferase reporter, 72 h; active compounds read low; AID 1259415; in the data active = activity change below about -60%; inconclusive = no clear call, values can overlap the other calls; inactive = above about -39%
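Two-dose cell screen: HFF monolayers treated with compounds and infected with luciferase-expressing HCMV at 1 PFU/cell, 72 h at 37C, then lysed for luciferase measurement.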
Vaccinia Venus: inhibitors of vaccinia virus (Venus reporter) | Vaccinia virus Venus reporter expression, fluorescence | Potency, µM (top dose mostly 36.5 µM), inactives show at the top dose activity change, negative = inhibition, usual class: inhibitors | 330,000 compounds, 0.46% hits; calls by dose curve; tested in A549 cells; note: potency is the fitted concentration of half-maximal effect; nearly all actives have a fitted effect of over 30% in size
FMDV antiviral: blocks foot and mouth disease virus. Potency, µM (series often up to 57.9 µM), for the others: at the top dose activity change, negative = inhibition, hits mostly inhibitors. FMDV antiviral cell-based qHTS. AID 1159524. 410,000 compounds, 1.2% hits; calls by dose curve; tested in HEK293T cells; note: read-out not given here; potency is the fitted concentration of half-maximal effect; nearly all actives have a fitted effect of over 45% in size
Lassa entry inh: blocks Lassa virus binding to or entry into cells. Lassa virus pseudotype entry inhibition, cell reporter. Potency, µM (highest dose often 37.9 µM), inactives show at the top dose activity change, negative = inhibition, actives largely listed as inhibitors. 300,000 compounds, 1.2% hits. AID 540256; calls by dose curve; tested in HEK293 cells; note: potency is the fitted concentration of half-maximal effect; nearly all actives have a fitted effect of over 50% in size
VACV mCherry inh: vaccinia inhibition (mCherry reporter). Vaccinia virus mCherry reporter infection, fluorescence. Potency, µM (top dose mostly 36.5 µM), without a hit: top-dose activity change, negative = inhibition, usual class: inhibitors. 310,000 compounds, 0.63% hits. AID 720579; calls by dose curve; tested in A549 cells; note: potency is the fitted concentration of half-maximal effect; nearly all actives have a fitted effect of over 35% in size
Starred values were filed as active, the others as inactive; i = inactive; ? = inconclusive; / = no result given; + = active, no number; ! = not active in a repeat; [ ] = remark or other dose. % is set by controls: 0 for no effect and ±100 for the full control effect.

SMILES | Marburg entry inh | HCMV antiviral | Vaccinia Venus | FMDV antiviral | Lassa entry inh | VACV mCherry inh
O=C(NN=C(c1ccccc1)c1ccccn1)c1ccccc1 | 6.3µM* | -98* | ? | -14% | ? | 2µM*
COc1ccc(C(CCNCc2ccc(N(C)C)cc2)c2ccccc2)cc1 (configuration not stated) | ? | 6 | -20% | -22% | ? | ?
N#C/C(=C\c1cccc([N+](=O)[O-])c1)c1nnc2n1CCCCC2 | ? | -69* | -13% | -15% | -10% | -13%
O=CC(=O)c1ccc(Br)cc1 | / | / | -10% | / | / | -15%
CCOC(=O)c1ccc(N2C(=O)c3n[nH]c(C)c3C2c2ccc(CC)cc2)cc1 (configuration not stated) | ? | -12 | -10% | ? | 20%[46.1 µM] | -8%
Cc1ccc2nc(CN3CCN(S(=O)(=O)c4ccc(C(C)C)cc4)CC3)oc2c1 | / | -32 | -25% | -8% | ? | -29%
C=Cc1c(C)c2cc3[nH]c(cc4nc(cc5nc(cc1[nH]2)C(C)=C5CCC(=O)O)C(CCC(=O)O)=C4C)c(C)c3C=C | 7.9µM*! | -33 | -6% | ? | ? | 18%
C1=CC2=NC34CCCCC3CC3=C(CCCC3)N4C2=CC1=NC1CCCCC1 (configuration not stated) | / | / | / | 28µM* | / | /
COc1ccc(N2CCN(c3csc4ccccc4c3=O)CC2)cc1 | / | 1 | -15% | -13% | ? | -18%
O=C(Nc1cccn(Cc2c(Cl)cccc2Cl)c1=O)c1ccc(Cl)cc1Cl | -28% | -97* | / | ? | -26% | /
CCCn1c(=N)c(C(=O)NC(C)c2ccccc2)cc2c(=O)n3ccccc3nc21 (configuration not stated) | / | -1 | -20% | -11% | -6%[46.1 µM] | ?
CC(C)(C)C(=O)/C(=C/c1ccc(Cl)cc1)n1cncn1 | / | -102* | / | 16µM* | / | /
COc1ccccc1CNc1ccnc(-c2ccc(N(C)C)cc2)n1 | / | / | / | 0% | / | /
Cn1cnc([N+](=O)[O-])c1S(=O)(=O)Nc1ccccc1 | 0%[46.1 µM] | 121 | -22% | 22µM* | -14%[46.1 µM] | i
COC(=O)C1CCN(Cc2ccc3c(c2)CN(C(=O)c2cc4ccccc4n2C)CCO3)CC1 | / | / | -5% | ? | / | -12%
COc1cc2c(cc1NC(=O)CSc1ccccc1)oc1ccccc12 | 3% | ? | / | 73% | 1% | /
COc1cccc(OC)c1-c1cc(C(=O)NC2(C(=O)O)C3CC4CC(C3)CC2C4)nn1-c1ccc(C(=O)N(C)CCCN(C)C)cc1C(C)C (configuration not stated) | / | / | / | -10% | / | /
CCOC(=O)[C@]12Cc3cc(Cl)ccc3[C@H]1N(C)C(=O)c1ccccc12 | / | 68 | 1% | ? | / | -14%
COc1cc(C(=O)O/N=C2/C=CC(=O)C(C)=C2C)cc(OC)c1OC | 0%[46.1 µM] | -105* | 0% | ? | -3% | /
Cc1cc(C)n(-c2cccc(C(=O)NCC3Cc4cc(Cl)cc(-c5cnccn5)c4O3)c2)n1 (configuration not stated) | / | / | -5% | -18% | / | -19%
COc1cc(C(=O)NNC(=O)c2ccc3c(c2)OCCO3)cc(OC)c1OC | -6% | -12 | -7% | 4% | ? | i
Clc1cccc(C[n+]2cc(-c3ccccc3)n3c2CCC3)c1 | ? | -70* | -29% | -5% | 3% | 0%
Nc1nc(N)c2nc(CNc3ccc(C(=O)N[C@H](CCC(=O)O)C(=O)O)cc3)cnc2n1 | 18% | / | / | / | / | /
N=C(N)c1ccc(OCCCCCOc2ccc(C(=N)N)cc2)cc1 | ? | -89* | -29% | ? | ? | ?
CC(OC(=O)c1cc(Br)ccc1O)C(=O)Nc1ccc(S(=O)(=O)N2CCCC2)cc1 (configuration not stated) | ? | -3 | ? | 20µM* | ? | ?
SMILES | Marburg entry inh | HCMV antiviral | Vaccinia Venus | FMDV antiviral | Lassa entry inh | VACV mCherry inh
O=C(COc1ccc(-c2nnco2)cc1)Nc1ccc(C(F)(F)F)cc1 | ? | -75* | -7% | -23% | 13% | i
C/C(=N\NC(=S)NC(C)C)c1ccc(Cl)s1 | -12% | -30 | -28% | 1% | -1% | -18%
CC(C)Oc1ccc(C(=O)Nc2ccc3oc(-c4ccncc4)nc3c2)cc1 | / | -20 | -8% | ? | -3%[46.1 µM] | -7%
CC(C)C[C@H]1COc2cccc(NCCO)c2S(=O)(=O)N1 | / | -7 | / | / | / | /
COc1ccc(OC)c(CNC(=O)NCc2noc3ccc(C)cc23)c1 | / | 14 | 4% | -16% | 14%[46.1 µM] | -2%
Cc1oc2cc3oc(=O)c(CCC(=O)N4CCCCC4)c(C)c3cc2c1C | ? | 30 | -5% | 24% | ? | -16%
Cc1nn2c(NCCN3CCOCC3)c3c(nc2c1-c1ccccc1)CCCC3 | ? | ? | 9% | -12% | -19%[46.1 µM] | i
CCCCCCCCCC[n+]1cccc2c3ccccc3ccc21 | / | -108* | / | ? | / | /
COc1cccc(C(C)(O)c2nc(-c3cccs3)cs2)c1 (configuration not stated) | / | -79* | 6% | -12% | / | -11%
Clc1ccccc1-c1nnc2sc(-c3ccncc3)nn12 | / | -16 | -9% | -3% | / | -9%
CCc1nc(N)nc(N)c1-c1ccc(NCCN)c([N+](=O)[O-])c1 | / | -78* | 4.5µM* | -15% | / | ?
COc1cc(OC)c2c(-c3ccccc3)cc(=O)oc2c1C(CCN1CCCCC1)c1ccc(N(C)C)cc1 (configuration not stated) | / | / | ? | -10% | / | ?
O=c1[nH]c(=O)n(Cc2ccccc2)c(O)c1C=NCCCn1ccnc1 | ? | -27 | -7% | 5% | ? | /
COc1nnc(-c2ccc(N3CCCCC3)c(NC(=O)C3CCCCC3)c2)c2ccccc12 | 2% | -101* | -4% | ? | 17% | -4%
Cc1ccc2nc(NC(=O)CSCC(=O)OCC(=O)c3ccccc3)sc2c1 | ? | -28 | -4% | ? | 5.8µM* | i
CC1=C(C(=O)Nc2ccccc2C)C(c2cccnc2)n2nc(SCc3ccccc3)nc2N1 (configuration not stated) | / | -4 | -9% | -16% | -2%[46.1 µM] | -5%
O=C(O)c1cnn(-c2ccccc2)c1C(F)(F)F | ? | -80* | -9% | 2% | 22% | -4%
CCSc1nnc(NC(=O)c2ccccn2)s1 | ? | 10 | ? | 0% | ? | 22µM*
O=[N+]([O-])c1ccc(S(=O)(=O)N(CC(O)CN2CCCCC2)c2ccccc2)cc1 (configuration not stated) | 5%[46.1 µM] | -9 | -1% | 3% | / | -1%
COc1cc2c(cc1OC)[C@@H]1O[C@](CCCCN3C(=O)c4ccccc4C3=O)(C2)OC2=C1C(=O)CC(C)(C)C2 | -9%[14.2 µM] | / | / | / | / | /
COc1ccccc1N=C(C)C1=C(O)CC(c2ccccc2)CC1=O (configuration not stated) | ? | -84* | ? | -27% | ? | ?
Ic1ccccc1CN[C@@H]1C2CCN(CC2)[C@@H]1C(c1ccccc1)c1ccccc1 | / | -99* | ? | ? | / | ?
COc1ccccc1NC(=O)Nc1nc(CC(=O)NC2CCCC2)cs1 | -9% | -29 | -24% | -18% | -5% | -3%

Assay outcomes: PubChem BioAssay, National Center for Advancing Translational Sciences (NCATS)
